# Only some compounds are listed: those with a hit (about 2.8% of all), similar ones and a draw of the others.
# KDM5B inhibitor – KDM5B demethylase inhibition; actives 2.6% (n = 220,000); Q9UGL1; Potency, µM (top dose mostly 57.7 µM), most hits filed as inhibitors; KDM5B demethylase, FDH-coupled NADH fluorescence (FDH is formaldehyde dehydrogenase); AID 1347165; note: potency is the fitted concentration of half-maximal effect; 0% is about no effect; nearly all actives have a fitted effect of over 70% in size
# Target sequence (Q9UGL1 whole entry, looked up): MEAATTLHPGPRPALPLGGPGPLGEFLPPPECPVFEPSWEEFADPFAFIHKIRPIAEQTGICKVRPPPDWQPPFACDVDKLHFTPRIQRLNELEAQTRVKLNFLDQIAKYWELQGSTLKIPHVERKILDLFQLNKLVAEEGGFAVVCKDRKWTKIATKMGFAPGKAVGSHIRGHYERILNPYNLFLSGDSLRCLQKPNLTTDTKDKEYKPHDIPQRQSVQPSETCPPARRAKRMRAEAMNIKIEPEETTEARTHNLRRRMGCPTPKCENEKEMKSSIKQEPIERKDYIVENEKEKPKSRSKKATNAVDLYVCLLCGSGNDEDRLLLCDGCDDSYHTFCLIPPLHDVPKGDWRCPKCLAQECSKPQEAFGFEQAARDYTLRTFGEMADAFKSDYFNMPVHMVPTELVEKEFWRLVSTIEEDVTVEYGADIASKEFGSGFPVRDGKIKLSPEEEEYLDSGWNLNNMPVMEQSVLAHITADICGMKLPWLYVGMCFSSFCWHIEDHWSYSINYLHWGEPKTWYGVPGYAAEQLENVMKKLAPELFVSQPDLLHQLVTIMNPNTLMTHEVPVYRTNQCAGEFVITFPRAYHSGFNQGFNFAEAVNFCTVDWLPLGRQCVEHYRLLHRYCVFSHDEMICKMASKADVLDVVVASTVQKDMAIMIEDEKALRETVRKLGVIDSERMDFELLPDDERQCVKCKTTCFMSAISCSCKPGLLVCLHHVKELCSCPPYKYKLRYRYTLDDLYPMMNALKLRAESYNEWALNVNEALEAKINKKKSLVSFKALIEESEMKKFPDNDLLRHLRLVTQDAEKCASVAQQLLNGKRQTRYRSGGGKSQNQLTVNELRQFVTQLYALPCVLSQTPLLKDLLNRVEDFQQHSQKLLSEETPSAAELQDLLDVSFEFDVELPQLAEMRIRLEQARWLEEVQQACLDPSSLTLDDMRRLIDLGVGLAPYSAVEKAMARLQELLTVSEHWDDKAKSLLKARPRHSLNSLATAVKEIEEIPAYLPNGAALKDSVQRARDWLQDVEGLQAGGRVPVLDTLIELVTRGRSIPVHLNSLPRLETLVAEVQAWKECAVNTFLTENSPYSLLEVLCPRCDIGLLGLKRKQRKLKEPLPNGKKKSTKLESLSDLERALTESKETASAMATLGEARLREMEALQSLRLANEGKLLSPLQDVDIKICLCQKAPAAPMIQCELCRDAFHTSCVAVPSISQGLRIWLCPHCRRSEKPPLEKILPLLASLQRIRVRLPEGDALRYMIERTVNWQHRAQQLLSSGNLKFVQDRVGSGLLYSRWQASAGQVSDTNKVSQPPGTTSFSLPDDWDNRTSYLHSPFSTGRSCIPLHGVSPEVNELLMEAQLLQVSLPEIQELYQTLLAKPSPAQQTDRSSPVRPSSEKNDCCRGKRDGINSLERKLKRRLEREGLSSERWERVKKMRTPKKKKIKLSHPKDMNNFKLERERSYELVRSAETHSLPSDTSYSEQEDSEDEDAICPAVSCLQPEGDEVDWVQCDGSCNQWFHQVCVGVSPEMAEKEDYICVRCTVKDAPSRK
#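 Coupled FDH/NAD⁺ fluorescence readout. KDM5BΔAP 200 nM final; compound titration, 10 min RT preincubation; substrate mix 12.5 µM H3K4me3, 25 µM 2-OG, 50 µM Fe(II), 100 µM ascorbate, 0.25 mM NAD⁺, 0.25 U/mL FDH; ΔRFU over 30 min.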
# SNCA viab count – reduces viability of HEK-293 SNCA reporter cells | actives 0.12% (n = 150,000) | AID 1671193 | HEK-293-SNCA-luc viability, GF-AFC fluorescence, 24 h | Potency, µM (series often up to 57.1 µM), without a hit: at the top dose activity change, negative = cytotoxicity, actives largely listed as cytotoxic;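 note: potency is the fitted concentration of half-maximal effect; 0% = DMSO-treated cells and -100% = medium-only wells without cells; nearly all actives have a fitted effect of over 30% in size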
#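 HEK-293-SNCA-luc cells (1500/well) plated 24 h, then exposed 24 h to a dilution series; GF-AFC added 30 min at 37C, fluorescence 405/540 nm; normalised to medium-only and DMSO wells, Hill fit.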
# SNCA expr inhib – inhibitors of alpha-synuclein (SNCA) gene expression | HEK-293 SNCA-luciferase knock-in, luminescence, 24 h | Potency, µM (highest dose often 57.2 µM), without a hit: top-dose activity change, negative = inhibition, most hits filed as inhibitors | actives 0.17% (n = 140,000) | AID 1671194;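 note: potency is the fitted concentration of half-maximal effect; plate controls were DMSO cells for no effect and cell-free wells for full effect; nearly all actives have a fitted effect of over 45% in size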
# IP6K1 inh – blocks human inositol hexakisphosphate kinase 1 | actives 0.81% (n = 140,000) | activity change, % (series mostly up to about 58 µM) | Q92551 | AID 1645851 | IP6K1 kinase, ADP-Glo luminescence, 2 h; hits give low values; in the data active = activity change below about -25%; note: % is set by controls: 0 for no effect and ±100 for the full control effect
#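 ADP-Glo luminescence measures ADP made by human IP6K1 during a 2 h RT reaction with ATP/IP6 (mix at 1.3 mM/130 uM); top library doses 57.5 and 19.1 uM final.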
# The depositor's hits bear a star; i = inactive; ? = inconclusive; · = not tested or not shown; ! = a repeat was not active; [ ] = dose if it differs, or a comment. Unless noted, calls come from the whole dose curve; as a rule, active = well fitted curve in the direction sought with a large enough effect; inconclusive = small, poorly fitted or top-dose-only effect, or another doubt; inactive = no such curve, though single readings can be large; an effect the other way counts as inactive or inconclusive.
SMILES,KDM5B inhibitor,SNCA viab count,SNCA expr inhib,IP6K1 inh
C#CCNC(=O)c1cc(-c2cccc(C(F)(F)F)c2)c2cccn2n1,·,-1.7%[87.6 µM],1.0%[87.6 µM],-2.0
CCC1=C(C(=O)OC)C(c2ccccc2OC)N2C(CC(=O)NCC3CC3)=CSC2=N1 (configuration not stated),?,-6.8%,10.3%,9.6
CCCNC(=O)c1cccc2c1CCN2C(=O)Nc1ccc(OC)cc1,i,-9.6%,28.2µM*,-5.0
O=C(c1cccc2[nH]ccc12)N1CC[C@@H]2COCCN(Cc3cccnc3)[C@@H]2C1,17.8µM*,-4.4%,0.7%,-0.6
Cc1ccc(C(=O)NC(CN(C)C)c2ccccc2)cc1F (configuration not stated),i,·,·,·
O=C(O)c1ccc(/C=C/C(=O)c2ccc(N3CCOCC3)cc2)cc1,i,·,·,·
CN(C)CCOCC1(C)COc2ccc(C(=O)NCc3ccc(F)cc3)cc2N1 (configuration not stated),39.8µM*,10.1%[87.6 µM],-8.5%[87.6 µM],-11.1
O=C(NCC1CCCO1)c1ccc2oc(-c3ccc(C(F)(F)F)cc3)nc2c1 (configuration not stated),25.1µM*,-3.0%,87.7%,-1.2
CC1(C(=O)NCC2CC2)CCc2cnc(NCc3ccccc3)nc21 (configuration not stated),39.8µM*,-6.0%[87.6 µM],?,5.1
CCCc1ccc(C(=O)O)s1,i,·,·,·
O=C(NCc1ccccc1)C1(CCO)CCN(c2ncccn2)C1 (configuration not stated),28.2µM*,-0.3%,13.4%,3.2
CC(C)c1noc(-c2cccn3c(CNC(=O)c4cccc(F)c4)nnc23)n1,25.1µM*,-7.2%,0.0%,0.4
O=C(NCc1ccco1)c1ccc2c(c1)CC(=O)N2Cc1cccc(F)c1,i,4.6%,27.2%,-13.2
CN1Cc2cccn2CC1CNC(=O)c1ccsc1 (configuration not stated),20µM*,-15.7%,-11.5%,-11.2
COCCN(Cc1ccccn1)Cc1cc(=O)c2cc(C)cc(C)c2[nH]1,28.2µM*,-4.2%,1.7%,-3.2
O=Cc1ccc(-c2cccc(O)c2)cc1,12.6µM*,4.2%[87.6 µM],-24.1%[87.6 µM],-18.2
COCC(=O)NC[C@H]1CCN(Cc2ccc(Cl)cc2)C[C@H]1N(C)C,i,0.0%[12.5 µM],9.7%,11.7
CC(C)(C)c1nc(C(=O)NCc2ccc(F)cc2)n2ccccc12,89.1µM*,0.1%,4.4%,0.5
Cc1ccc(/C=N\NC(=O)c2cccs2)s1,i,·,·,·
CN1C(=O)c2cccn2CC1C(=O)NCc1ccco1 (configuration not stated),i,1.4%,39.6%,-4.0
COc1cccc(-c2ccnc3nc(CCc4ccccc4)nn23)c1,20µM*,3.8%,9.9%,5.8
Cc1cc(C)n(Cc2ccc(C(=O)NN)o2)n1,i,·,·,·
O=C(Nc1ccc(N2CCOCC2)cc1)C1(CCO)CCN(c2ncccn2)C1 (configuration not stated),22.4µM*,-5.7%,?,6.1
CCC[C@@H]1CN(C(=O)c2ccc(OC)o2)C[C@H]1C(=O)O,?,5.5%,-1.9%,-10.3
CC(C)c1nncn1C1CCN(S(=O)(=O)c2cccc(F)c2)CC1,i,2.8%,-23.3%,4.0
SMILES,KDM5B inhibitor,SNCA viab count,SNCA expr inhib,IP6K1 inh
O=C1CN(Cc2ccc(-c3cccs3)cc2)CCN1c1ccc(Cl)nn1,79.4µM*,-9.5%,?,13.4
CCn1c(C2CCCN(Cc3c(C(=O)O)[nH]c4ccc(C)cc34)C2)n[nH]c1=O (configuration not stated),28.2µM*,8.4%,9.4%,16.3
O=C(c1ccc2cc[nH]c2c1)N1CCC2(CC1)N=C(c1cccc(Br)c1)NO2,28.2µM*,-10.0%,?,8.8
O=C1[C@H]2CN(Cc3ccc(F)c(Cl)c3)C[C@H]2C(=O)N1CCc1ccccc1,12.6µM*,-17.5%,-13.0%,-24.0
CN(C)CC(=O)N1CCC2(C1)CN(C)c1ccc(C(=O)NCc3ccccc3)cc12 (configuration not stated),35.5µM*,-2.5%[87.6 µM],-1.6%[87.6 µM],7.0
CCOCCCNC(=O)Cn1c(=O)c2c(ncn2CCOC)n(Cc2ccccc2)c1=O,i,·,·,·
COc1ccc(C(=O)N2CCN3C(=O)c4cc(-c5ccc(Cl)cc5)ccc4NC(=O)[C@@H]3C2)cc1,?,-23.4%,?,-14.9
COc1ccc([S+](=O)([O-])c2nnn3c2nc(NCc2ccncc2)c2ccccc23)cc1,?,-4.5%,33.4%,7.6
CC(C)OCCNc1nccc(C2(c3ccccc3Cl)CCNCC2)n1,?,?,-5.8%,-16.4
CC1(CCCCc2ccccc2)COc2ccc(C(=O)NC3CC3)cc2N1 (configuration not stated),28.2µM*,-4.5%[87.6 µM],-29.2%[87.6 µM],4.7
COc1ccc(C(=O)NCc2nnc3c(-c4nc(C5CC5)no4)cccn23)c(C)c1,i,-7.1%,?,11.9
O=C(Nc1ccc(Cl)nc1)c1cnn2ncccc12,39.8µM*,7.6%[87.6 µM],34.8%[87.6 µM],12.2
Cc1cc2nc3n(c(=O)c2n1CC(=O)Nc1ccc2c(c1)OCO2)CCCC3,i,-6.4%,-22.3%,-3.7
O=C(NCCO)c1cccc(-c2cc(Nc3ccc(OC(F)(F)F)cc3)ncn2)c1,·,1.6%,·,-20.9
CNC(=O)c1cnn2ncccc12,31.6µM*,-0.8%[87.6 µM],-8.8%[87.6 µM],-3.7
COc1ccc(-c2ccnc(-c3nnc(C)n3C3CCCCC3)c2)cc1OC,35.5µM*,1.5%[87.6 µM],-3.0%[87.6 µM],-7.7
O=C(c1nc(-c2ccsc2)c2ccccn12)N1CCOCC1,35.5µM*,-8.2%[87.6 µM],-5.5%[87.6 µM],9.0
CC(C)Oc1ccc2c(NC(=O)C3CCOC3)nn(Cc3ccccc3)c2c1 (configuration not stated),i,2.8%,-22.1%,5.4
c1ccc(CN2CCCNC2)cc1,i,·,·,·
COc1ccc(Cl)cc1NC(=O)C(=O)c1c[nH]c2ccccc12,i,·,·,·
CN(c1ccccc1)c1ccc2nnc(-c3cc(C(=O)NCc4cccnc4)ccn3)n2n1,35.5µM*,-8.1%[87.6 µM],-3.9%[87.6 µM],-6.6
CS(=O)(=O)c1ccc(OC[C@H]2C[C@@H](NC(=O)C3CCOCC3)[C@H](O)[C@@H]2O)cc1,31.6µM*,-4.3%[87.6 µM],-18.8%[87.6 µM],17.2
Cc1cc(C)cc(-c2ccc(C=O)cc2)c1,31.6µM*,2.7%[87.6 µM],24.8%[87.6 µM],-5.8
Cc1ccc(CN2C(=O)c3cc(-c4ccccc4)nn3CC2(C)C(=O)NCc2ccccc2)o1 (configuration not stated),i,·,·,·
CN1Cc2cccn2CC1CNC(=O)C1(S(=O)(=O)c2ccc(Cl)cc2)CC1 (configuration not stated),14.1µM*,6.3%,-17.6%,14.3
CCN1CCC(N2CCC3(CC2)NCCc2c3[nH]c3ccc(OC)cc23)CC1,?,0.5%[12.5 µM],12.6%,-0.7
Cc1ccccc1C(=O)Nc1ccc2oc(-c3ccccc3C)cc(=O)c2c1,i,·,·,·
